According to article PMC12136788:
In all, about 24,000 sequences were measured (“enrichment r”: median about 0.99, highest 2% from about 3.7 on). This is one part of a sample in which the highest values are shown more often than they occur.

T1: UNK ZnF1-3 (human, UniProt Q9C0B0 31-174)
T1 sequence: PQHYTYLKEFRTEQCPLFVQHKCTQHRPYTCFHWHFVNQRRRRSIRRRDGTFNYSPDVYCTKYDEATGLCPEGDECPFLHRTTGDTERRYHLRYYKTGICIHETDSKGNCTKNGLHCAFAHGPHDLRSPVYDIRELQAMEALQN

B1: chr8:98731313:98731314:+_ENSG00000147649_ENST00000336273|hu_mus|motif|central (ssRNA)
RNA: GGGAGUUCUACAGUCCGACGAUCACAAGCUUUCUCCUGUUUUGGUCGGGCUUUUGAGGUAUUCACUGGAAGCUCUUCUCGGGUGUCCUUUUCUAGGUCUUCUGUGUCCUGUGUGUGAGAGUUAUCUUCCCCUUGCUUCUUCUUCAACAGAGGAUUGAGCAUCA
B2: 93992280_93998312_1055_3pUTR_ENSMUSG00000055932_ENSMUST00000069718|mouse|control|control (ssRNA)
RNA: GGGAGUUCUACAGUCCGACGAUCAUCAAAGGAUUUCAACGAGACGUCGCCAUCGUCUGAGUCAUUGAGGACAUUCUGCAGCGCCAACUGACAGCGUUCUAAGAUAUAAUCCAAGGUGCCUGUUGAGCACUCUGCCACACGGUGCAACAGAGGAUUGAGCAUCA
B3: chrX:20248820:20248821:+_ENSMUSG00000001924_ENSMUST00000001989|mus_mus|mus_mus_mus_hu_True|58_88 (ssRNA)
RNA: GGGAGUUCUACAGUCCGACGAUCGGCGAAGUCCGUCACCACAAAGUCAGGCUCUACCAGUGAGGCCACCAAGGAUUUAAAACUAAUCUUCUUAGGUACUUUGACCUGACUGACGAUGCCUCCACGGAUGUAGUCGGAGAAGUUCAACAGAGGAUUGAGCAUCA
B4: chr17:60770872:60770873:+_ENSG00000011028_ENST00000303375|hu_hu|hu_hu_hu_mus_True|48_78 (ssRNA)
RNA: GGGAGUUCUACAGUCCGACGAUCUCUUUAAAAAAAAAAAAAAAAAGACAAACAAUAAUAAUGGCACUCGAGAAUCAAGAACUACAAAGAAAGGGCCGCUUUGAGUUUUUGUUCACAUCGUCCUGCACUGGGACACGGGGACUGCAACAGAGGAUUGAGCAUCA
B5: chr17:60770872:60770873:+_ENSG00000011028_ENST00000303375|hu_hu|hu_hu_hu_mus_True|18_78 (ssRNA)
RNA: GGGAGUUCUACAGUCCGACGAUCUCUUUAAAAAAAAAAAAAAAAAGACAAACAAUAAUAAUGGCACUCGAGAAUCAAGAACUACAAUAGAGGGUCCGCUUUGAGUUUUUGUUCACAACAUUGUCCCCUGGGACACGGGGACUGCAACAGAGGAUUGAGCAUCA
B6: chr2:204281756:204281757:+_ENSG00000138443_ENST00000261017|hu_hu|motif|central (ssRNA)
RNA: GGGAGUUCUACAGUCCGACGAUCCUUUUCCAAGUAAGAACGUGGAGCCCACGGUGGGUCCUCUUCAGCAUAAGGAUCACGGUACUCAACCACAGCAGCUUCCUCCUCUUCGUAAUCUUCUGGAGGAGGAGGAGGUGGGGGAGACAACAGAGGAUUGAGCAUCA
B7: chr4:76721835:76721836:+_ENSG00000138768_ENST00000264904|hu_mus|hu_hu_hu_mus_True|68_78 (ssRNA)
RNA: GGGAGUUCUACAGUCCGACGAUCGUUUGGCUGGGGUUUCUGAGACGCUCUGGAAUAAACUCAUGUUUGCUAAUAAAAUCCUAGUUUCUCUAUGAAAUUCUCUUUGCCAAUCCUCUUCUCUAUUAGUUGCUUUAGUUUCUCUUUCAACAGAGGAUUGAGCAUCA
B8: chr14:62224477:62224478:+_ENSMUSG00000035235_ENSMUST00000039562|mus_hu|FALSE|FALSE (ssRNA)
RNA: GGGAGUUCUACAGUCCGACGAUCUUCAUUGAAAAUGAAAAACCCAUCUGUCACCUGUUCCCAGUAAAAAACUGAUUGUUCUAUGAAAUCGGCUGUUUUAGUCAGAUAGGAACUGAAGUUUGAAAGACAGCCUUUCCAAGUUGCCAACAGAGGAUUGAGCAUCA
B9: 31895827_31897285_3242_CDS_ENSMUSG00000042323_ENSMUST00000112095|mouse|control|control (ssRNA)
RNA: GGGAGUUCUACAGUCCGACGAUCCCAACAGCCGUACAACCAUUUUUCACCAGCUGAAUCCUCCCACAGUCUCUCAAUACACACUAUAUGUGGUUGUAGAUUGGCCUCCGCAGGUUCAACAUAGACAUAAUCUCCGACAUGAUACAACAGAGGAUUGAGCAUCA
B10: chr14:76906223:76906224:+_ENSMUSG00000022010_ENSMUST00000022587|mus_mus|FALSE|FALSE (ssRNA)
RNA: GGGAGUUCUACAGUCCGACGAUCCACUUCCUCCCUCACCGCAUACAUCAAAUGGCUUUUCACCAGAUCCAUAGCUUGCUCUAUUUUGUUGUCGAUAGCUACCACACUUGCACCAGAGCUAUUGUCAAGUCUCACGGAAGCGUUCAACAGAGGAUUGAGCAUCA
B11: chr5:143665338:143665339:-_ENSMUSG00000029580_ENSMUST00000100497|mus_hu|FALSE|FALSE (ssRNA)
RNA: GGGAGUUCUACAGUCCGACGAUCCACCUUCACCGUUCCAGUUUUUAAAUCCUGAGUCAAGCCAAAAAAAAAAAAAAAACCAAAACAAAACAAAAAAAACAAAUAAAGCCAUGCCAAUCUCAUCUUGUUUUCUGCGCAAGUUAGCAACAGAGGAUUGAGCAUCA
B12: chr14:76904430:76904431:+_ENSMUSG00000022010_ENSMUST00000022587|mus_mus|mus_mus_mus_hu_True|58_108 (ssRNA)
RNA: GGGAGUUCUACAGUCCGACGAUCUGCUGGAAAAAAAACCCUCGUGGAAAAAAAGAGGGAACACCAGCAGCCUUGUACAAACUAGAUAAAAUCUUCUGGCUUUCCGCAGCCCAGGGAGAAACAGAAAACGGCAGCCCUAAUUUACAACAGAGGAUUGAGCAUCA
B13: chr1:71529667:71529668:-_ENSG00000132485_ENST00000254821|hu_hu|FALSE|FALSE (ssRNA)
RNA: GGGAGUUCUACAGUCCGACGAUCUUGUCACUGGAAAUACUGUUAAGAGAAACCUUUUUAUUUUUUAAACCAGAAAACAAACUAAAGCUCAUGUGACCAGAUUUUAAUUUUGAGAAAUAAACUCCAAAAGCAUUUUAAGCCAUACAACAGAGGAUUGAGCAUCA
B14: 39249924_39250044_1625_CDS_ENSG00000115904_ENST00000402219|human|control|control (ssRNA)
RNA: GGGAGUUCUACAGUCCGACGAUCACUCCGGUACUGUAAAGAUAUCAAUGCUGCCAUCCAAUUGUUUUUCUCUUCAGCUGACUUGGCAGAAAAUAUAACACUAUUUUCAUCUUUUAAAAUUAUUUCAAAAGCAUGCUUGUAUUCCAACAGAGGAUUGAGCAUCA
B15: chr1:109605425:109605426:-_ENSG00000197780_ENST00000461096|hu_mus|FALSE|FALSE (ssRNA)
RNA: GGGAGUUCUACAGUCCGACGAUCUUUAAUCAACUCUCCGUUCUCACAAUUAAAGUACUUACAUUUCCGUCACUAGAGCACAGCCAGAAACACCUGGGCUGGCAUCGGCUCUUUAAGCCCUGCCGUUCCCACUACUGAGGCAUUCAACAGAGGAUUGAGCAUCA
B16: 55618536_55618656_2401_CDS_ENSG00000126787_ENST00000247191|human|control|control (ssRNA)
RNA: GGGAGUUCUACAGUCCGACGAUCAACAUCUGAAAUUCCUUCUUUUUUGUUAGUAUUAAUAUCAUCUGCUACUCCACCAGCAAGAAGAGGCAAACUCAUUCUCUCACUGGAUAAACAAUCCACCUUCAAGUCUGUCUUAUUUACCAACAGAGGAUUGAGCAUCA
B17: chr9:108650075:108650076:+_ENSMUSG00000032601_ENSMUST00000035220|mus_mus|FALSE|FALSE (ssRNA)
RNA: GGGAGUUCUACAGUCCGACGAUCAGCAAUUUGUUUAUGUAAACAGCACAGAGGUUAAACAAAACAAAACAAAACAAAAACCUACUAAAUACAAACAACAAAAACCCUAACCCAGAUAACCUUUCCUGGCUACUACUGGAAAGACAACAGAGGAUUGAGCAUCA
B18: chr3:124025330:124025331:+_ENSMUSG00000044528_ENSMUST00000058994|mus_mus|FALSE|FALSE (ssRNA)
RNA: GGGAGUUCUACAGUCCGACGAUCGUUUAAUCUUAAUUCCCACCACCACUCAUACCGCUGCCAACCCUUAAAAACACAUUAGACAAUAACAAUAGCAAUAUUUAAAAAAGCACGACCCGUUCUGAAAAACAGAAACUCUCUAGCCAACAGAGGAUUGAGCAUCA
B19: 77377103_77377223_5427_3pUTR_ENSG00000048649_ENST00000308488|human|control|control (ssRNA)
RNA: GGGAGUUCUACAGUCCGACGAUCUACAGUCCACCCAGGCCUUAAGAAAGACCACAUUCAUUUCACUAAUAACUCUCCAUCAGACACAAUAUAUUUGAGGCCACCUUAUUACCACUGCAUAAAGCUUAUUUAAAAAAAUUUGUUCAACAGAGGAUUGAGCAUCA
B20: chr2:32530853:32530854:+_ENSG00000119820_ENST00000437765|hu_mus|FALSE|FALSE (ssRNA)
RNA: GGGAGUUCUACAGUCCGACGAUCUUCAGAAUUCUGACCAAAAAAAAGAAAAAAAAAUCCCAGAUAACUGCAAUUACUUAAAUACAAAAAAUAUUGUUUUAAAAAGACUUUAAGCCUGCCUCUCUAUCUGGAAUGUAUAAAAUUCAACAGAGGAUUGAGCAUCA

biological target: T1, UNK ZnF1-3; test: nsRBNS (natural sequence RNA bind-n-seq); RBNS binding buffer (assumed for nsRBNS): 25 mM Tris pH 7.5, 150 mM KCl, 3 mM MgCl2, 0.01% Triton X-100, 500 ug/ml BSA, 20 U/ml SUPERase-In, 4 C; UNK is unkempt and MSI1 is Musashi-1; names of the RNAs are library labels; protein concentration not given here; high values mean tight binding

Binder	binding signal [enrichment R]
B1	0.279
B2	1.07
B3	0.887
B4	4.71
B5	4.19
B6	0.684
B7	0.621
B8	0.96
B9	1.01
B10	1.04
B11	2.75
B12	2
B13	1.66
B14	1.14
B15	0.922
B16	1.29
B17	4.03
B18	4.17
B19	3.78
B20	4.78
